CYP2C9 inh = human CYP2C9 inhibition; inhibition, % at 5 µM; hit rate 20% among 96,000; CYP2C9 Supersomes, luciferin-H conversion, luminescence; P11712;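 active = blocking of liver enzyme CYP2C9 beyond about 50% at 5 µM, limit read from the data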
Target sequence (P11712 whole entry, looked up): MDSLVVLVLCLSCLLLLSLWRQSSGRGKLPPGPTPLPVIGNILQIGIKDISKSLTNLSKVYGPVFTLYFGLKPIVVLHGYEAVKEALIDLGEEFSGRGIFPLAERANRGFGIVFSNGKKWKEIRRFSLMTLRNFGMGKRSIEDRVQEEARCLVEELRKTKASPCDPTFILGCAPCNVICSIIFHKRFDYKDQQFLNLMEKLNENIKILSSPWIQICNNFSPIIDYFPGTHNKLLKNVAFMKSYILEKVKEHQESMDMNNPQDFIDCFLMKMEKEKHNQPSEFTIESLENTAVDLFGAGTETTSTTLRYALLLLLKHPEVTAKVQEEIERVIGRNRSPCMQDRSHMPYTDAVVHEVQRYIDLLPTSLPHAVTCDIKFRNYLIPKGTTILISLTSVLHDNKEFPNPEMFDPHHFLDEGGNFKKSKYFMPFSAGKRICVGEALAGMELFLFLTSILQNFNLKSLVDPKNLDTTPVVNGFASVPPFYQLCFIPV
PLK1 inh = inhibitors of human PLK1 kinase; P53350; recombinant PLK1 kinase, TR-FRET peptide phosphorylation; inhibition, % at 10 µM; hit rate 0.53% among 97,000;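 active = inhibition of 50% or more in the single-concentration screen; inactive = inhibition below 50%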;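 note: 0% = DMSO max control and 100% = H-89 dihydrochloride min control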
CYP2C19 inh = blocks human cytochrome P450 2C19 | P33261 | CYP2C19 Supersomes, luciferin-H EGE luminescence, 30 min | inhibition, % at 5 µM | hit rate 21% among 96,000;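 active = CYP2C19 inhibition above a set limit at 5 µM in the primary screen, cut at about 50% in these data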;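 note: plate controls were negative control wells for no effect and 2.5 mM tranylcypromine positive control for full effect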
CYP2C9 activ = CYP2C9 (human) activation. P11712. recombinant CYP2C9, luciferin-H conversion, luminescence; active compounds read high; factor 1 = untreated enzyme, 0 = blocked. activation factor at 5 µM. hit rate 1.4% among 96,000;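 active = activation factor of 2 or more for CYP2C9 at a 5 µM dose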;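 note: 0 = sulfaphenazole-blocked wells and 1 = vehicle-only wells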
Plk1 PBD FP = inhibitors of human Plk1 polo box domain binding | P53350 | Plk1 PBD phosphopeptide binding, fluorescence polarization | inhibition, %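 (tested at about 20 µM)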 | hit rate 0.13% among 97,000 | AID 693; in the data active = inhibition above about 34%, passing the limit was not always enough
CYP2C19 activ = increases human CYP2C19 enzyme activity | activation factor at 5 µM | P33261 | 96,000 tested, under 10 active | recombinant CYP2C19, luciferin-H EGE luminescence; active compounds read high; 0 = fully inhibited enzyme, 1 = untreated enzyme;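 active = activation factor of at least 2 at 5 µM in the primary screen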;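 note: 0 = wells with 2.5 mM tranylcypromine and 1 = vehicle-only wells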
* = called active by the depositor; · = not tested or not shown. Sampled rows, rich in hits. Any-hit rate of the full collection: about 28%.

SMILES | CYP2C9 inh | PLK1 inh | CYP2C19 inh | CYP2C9 activ | Plk1 PBD FP | CYP2C19 activ
O=C(CSc1nc(N2CCCCC2)nc(N2CCCCC2)n1)Nc1nccs1 | 67.4* | -9.3 | 15.3 | 0.3 | 9.7 | 0.8
CCOc1ccc(S(=O)(=O)NCCC(=O)OCN2C(=O)c3ccccc3C2=O)cc1 | 41.7 | -7.8 | 70.5* | 0.6 | -8.4 | 0.3
CCOc1ccc(NC(=O)C2CCCCN2S(=O)(=O)c2ccccc2)cc1 (centres undefined) | -4.6 | -10.6 | 75.1* | 1 | -8.3 | 0.2
CCOc1ccc(S(=O)(=O)Nc2ccccc2C(=O)NCc2ccco2)cc1 | 70.0* | -7.9 | 99.8* | 0.3 | -23.4 | 0
O=C(CSCc1ccccc1)Nc1cccc(C(=O)Nc2ccccc2C(=O)O)c1 | 95.2* | -9.8 | 10.1 | 0 | 20.8 | 0.9
NC(=O)C1CCN(c2nc(C3CC3)nc3c2nnn3Cc2ccccc2Cl)CC1 | 1.1 | -1.3 | -11.4 | 1 | 19.8 | 1.1
O=C(Nc1ncc([N+](=O)[O-])s1)C1CCN(S(=O)(=O)c2cnc[nH]2)CC1 | 96.8* | -2.5 | 48.5 | 0 | -11.2 | 0.5
COC(=O)c1cc(C#N)c(NCc2ccccc2)nc1C | 3.8 | -4.8 | 11.2 | 1 | -21.7 | 0.9
COc1cccc(Nc2nc(-c3cccc(N4C(=O)c5ccccc5C4=O)c3)cs2)c1 | 62.5* | -12.1 | 26.5 | 0.4 | -4.7 | 0.7
O=C(c1cc2sccc2n1Cc1ccccc1)N1CCCc2ccccc21 | 94.7* | -2.6 | 88.0* | 0.1 | -23.5 | 0.1
CC1CCCN(Cc2nc3c(c(=O)n(C)c(=O)n3C)n2CCc2ccccc2)C1 (centres undefined) | 9.0 | -9.1 | 5.9 | 0.9 | 31.1 | 0.9
Cc1cccc(N2CCN(C(=O)C3CCN(c4nnc(-n5cccc5)s4)CC3)CC2C)c1 (centres undefined) | 36.7 | · | 33.9 | 0.6 | · | 0.7
COC(=O)c1ccccc1NC(=O)CN1CCC(n2nnc3cc(C)ccc32)CC1 | 24.6 | · | 25.0 | 0.8 | · | 0.8
O=C(Cn1c(=O)oc2ccccc21)NCc1ccco1 | -9.4 | -4.5 | 15.0 | 1.1 | 8.9 | 0.8
O=c1[nH]c(CSc2nnc(-c3ccncc3)n2Cc2ccco2)nc2ccccc12 | 56.2* | 2.8 | 47.2 | 0.4 | 1.6 | 0.5
c1ccc(CSc2nnc(Cc3ccccn3)o2)cc1 | -5.1 | -6.5 | 9.0 | 1.1 | 0.6 | 0.9
CC(O)c1ccc2c(c1)OCCOCCN(C)CCOCCO2 (centres undefined) | 0.8 | 1.8 | -1.6 | 1 | -5.9 | 1
COc1ccc2cc(C(c3nnnn3Cc3ccccc3)N3CCCCCC3)c(=O)[nH]c2c1 (centres undefined) | 70.3* | -8.3 | 69.5* | 0.3 | -11.6 | 0.3
CCCc1n[nH]c2c1C(=O)CC(C)(C)C2 | -7.0 | · | 1.1 | 1.1 | · | 1
Cc1ccc(S(=O)(=O)N(C(=O)c2ccncc2)c2ccc(OC(=O)c3ccncc3)c3ccccc23)c(C)c1 | 99.1* | -2.3 | 97.3* | 0 | 25.1 | 0
CCC1Oc2ccc(C)cc2N(CC(=O)N2CCN(c3ccc(F)cc3)CC2)C1=O (centres undefined) | 13.5 | -7.8 | 45.2 | 0.9 | -1.9 | 0.5
O=C(N1CCOCC1)C1(c2ccccc2)CCCCC1 | 5.4 | -9.2 | 68.9* | 0.9 | 4.8 | 0.3
CCC(=O)Nc1ccc(-c2nnc(SCc3ccc(C(=O)Nc4nccs4)cc3)n2CC)cc1 | 48.5 | 1.1 | 17.6 | 0.5 | 11.1 | 0.8
Cc1ccc(NC(=S)NCc2ccccn2)cc1 | 69.2* | -4.0 | 32.4 | 0.3 | -29.6 | 0.7
O=C(CCn1c(=O)c2sccc2n(CC(=O)OCc2ccccc2)c1=O)NCc1ccccc1 | 61.8* | 0.6 | 30.3 | 0.4 | -1.9 | 0.7
CN(Cc1ccccc1)C(=O)CCCn1c(=O)[nH]c2cc(Cl)ccc2c1=O | -0.2 | 0.9 | 81.9* | 1 | -13.9 | 0.2
Cc1ccc(OCC(=O)N/N=C/c2cn[nH]c2-c2ccc(Cl)c(Cl)c2)cc1 | 52.4* | -3.3 | 14.5 | 0.5 | 5.2 | 0.9
Cc1ccc(N2CC(C(=O)Nc3cccc(F)c3)CC2=O)cc1 (centres undefined) | 55.8* | -6.6 | 55.0* | 0.4 | -22.4 | 0.4
Cc1cccc(C)c1N1C(=O)c2ccccc2C1=O | 15.0 | -8.1 | 54.3* | 0.8 | -22.1 | 0.5
O=C(CC1CCS(=O)(=O)C1)Nc1ccc[nH]c1=O (centres undefined) | -5.4 | -15.0 | 15.0 | 1.1 | -2.0 | 0.8
